From PubChem
Hits are enriched below; roughly 3.4% of the tested compounds scored in any of these assays.
MITF inh = blocks human microphthalmia-associated transcription factor; O75030; AlphaScreen MITF homodimerization, bead proximity signal; AID 1259374; inhibition, % at 2.6 µM; hit rate 0.91% among 650,000; in the data active = inhibition above about 50%;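 note: 0% = vehicle wells with protein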
FBW7 activator = human FBW7 E3 ligase activation, primary screen; normalized activity (activation), % at 26.1 µM; hit rate 0.13% among 650,000; AlphaScreen FBW7–phospho-cyclin E peptide binding, activator screen; in the data active = normalized activity above about 1.9%;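 note: purified mutant Fbw7 with reduced substrate affinity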
GPR151 activ = human GPR151 activation; AID 1508602; Q8TDV0; activation, % at 11.2 µM; hit rate 1% among 650,000; PathHunter beta-arrestin GPR151 cells, luminescence; in the data active = activation above about 4.9%;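 note: 0% = median of compound wells and 100% = cells with positive control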
Target sequence (Q8TDV0 whole entry, looked up): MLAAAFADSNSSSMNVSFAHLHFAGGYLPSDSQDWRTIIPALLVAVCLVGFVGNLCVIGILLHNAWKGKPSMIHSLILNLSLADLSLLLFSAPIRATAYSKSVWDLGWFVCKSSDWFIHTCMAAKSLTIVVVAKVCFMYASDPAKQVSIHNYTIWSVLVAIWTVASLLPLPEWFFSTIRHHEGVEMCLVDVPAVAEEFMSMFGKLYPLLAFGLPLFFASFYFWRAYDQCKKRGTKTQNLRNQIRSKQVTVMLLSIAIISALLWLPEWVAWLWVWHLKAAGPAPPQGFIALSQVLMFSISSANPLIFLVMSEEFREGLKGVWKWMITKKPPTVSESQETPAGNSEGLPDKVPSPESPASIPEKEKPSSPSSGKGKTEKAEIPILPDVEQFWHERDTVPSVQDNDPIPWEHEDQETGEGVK
TEAD-YAP inh = TEAD-YAP interaction inhibition; HEK-TIYL cells, TEAD-Gal4/YAP UAS-luciferase luminescence; inhibition, % at 9.12 µM; hit rate 1.4% among 640,000; AID 1259422; in the data active = inhibition above about 32%;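 note: 0% = median of test compound wells and 100% = reference inhibitor wells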
GPR151 conf act = human GPR151 activation, confirmation screen. shares compounds with GPR151 activ. 6,700 tested, under 10 active. GPR151 PathHunter beta-arrestin cells, luminescence, 90 min; % of EA-reagent control over plate median. AID 1508609. activation, % at 11.2 µM;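 active = mean percent activation across replicates above the confirmation screen cutoff of 4.91%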
GPR119 counter = counter-screen for GPR151 activators: effect on human GPR119 | shares compounds with GPR151 activ | GPR119 PathHunter beta-arrestin cells, luminescence, 90 min; 0 = compound-well median, 100 = enzyme-acceptor control | activation, % at 11.2 µM | hit rate 0.3% among 6,700;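 active = mean percent activation in the counterscreen above 29.09%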;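 note: counterscreen on off-target GPR119 to flag nonselective hits from the GPR151 activator screen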
Active calls of the source: *; / = not tested or not shown; ! = not active in a repeat.

SMILES | MITF inh | FBW7 activator | GPR151 activ | TEAD-YAP inh | GPR151 conf act | GPR119 counter
COCCCNc1nc2c(S(=O)(=O)c3ccccc3)nnn2c2ccsc12 | -3 | 0 | 6.5* | -7 | 1 | 9
CC(=O)COc1cc2c(C)cc(=O)oc2cc1Cl | -9 | 0 | 5.6* | 7 | 2 | 12
CC(C)CCNS(=O)(=O)c1ccc2c(c1)OCC(=O)N2 | -4 | 0 | 3 | 3 | / | /
COc1ccc(-c2cnc(NCCCn3ccnc3)nc2)cc1 | 22 | 0 | 2 | 0 | / | /
CCOc1ccccc1/C=C1\NC(=S)NC1=O | 4 | 0 | -1 | -10 | / | /
O=C(Nc1nnc(N2CCCC2)s1)Nc1ccc(Br)cc1F | 0 | 0 | 5.6* | -11 | 0 | -3
O=C/C(=C\Nn1cnnc1)c1nc2ccccc2o1 | 13 | 0 | 15* | 2 | 0 | -7
CCOC(=O)/C(C#N)=N\Nc1ccccc1OC | -2 | 0 | 0 | -7 | / | /
c1cnc(N2CCN(Cc3c[nH]c4ccccc34)CC2)nc1 | 10 | 0 | 0 | 4 | / | /
COc1ccccc1NC(=O)NC(=O)N(C)S(=O)(=O)c1ccc(C)cc1 | 6 | 0 | 1 | -6 | / | /
COCCCn1c(C)cn2c3c(=O)n(CCC(C)C)c(=O)n(C)c3nc12 | 7 | 0 | -1 | -1 | / | /
COc1ccc(NC(=O)C2CC(=O)OC23CCCCC3)c([N+](=O)[O-])c1 (stereo unspecified) | 5 | 0 | 2 | 11 | / | /
COc1cc(OC)cc(C(=O)Nc2sc3c(c2C#N)CCN(C(C)=O)C3)c1 | 9 | 0 | 7.3* | 61* | 1 | 4
NC(=O)c1ccccc1NC(=O)CSc1nc2ccccc2c(=O)[nH]1 | -14 | 0 | 5.3* | 0 | 0 | 0
O=C(c1nc2ccc(Cl)cn2c1CNCC1COCCO1)N1CCc2ccccc2C1 (stereo unspecified) | 8 | 0 | 9.8* | -1 | 0 | -21
Cn1cnnc1SCC(=O)NC1=NN=C(c2ccccc2)CS1 | -2 | -1 | 0 | 2 | / | /
Cn1c2c(c(=O)n(C)c1=O)C(c1ccccc1Cl)CC(=O)N2 (stereo unspecified) | 10 | 0 | 8.6* | 5 | 0 | 10
COc1ccc(N(CC(=O)N2CCN(c3ccccc3)CC2)S(=O)(=O)c2ccccc2)c(OC)c1 | -4 | 0 | 0 | 0 | / | /
O=C(NCCn1cc(SCc2ccc(Br)cc2)c2ccccc21)c1ccc(F)cc1 | 1 | 0 | 5.0* | 3 | 0 | -5
O=C(Cc1cccc2ccccc12)Nc1nnc(-c2ccc(Cl)s2)o1 | -6 | 0 | 5.1* | -3 | 1 | 8
O=C(CN1CCC(NC(=O)c2ccco2)CC1)Nc1ccccc1F | -3 | 0 | 1 | 1 | / | /
CCCOc1ccc(OCC(=O)c2[nH]c(C)c(C(C)=O)c2C)cc1 | 15 | 0 | 0 | 30 | / | /
N#Cc1cc([N+](=O)[O-])ccc1NC(=O)COC(=O)CC1CCCC1 | -1 | 0 | 5.0* | 1 | -1 | -5
CCOC(=O)C1CCCN(C(=O)c2cc(S(=O)(=O)N3CCOCC3)cn2C)C1 (stereo unspecified) | 5 | 0 | 9.2* | -1 | 0 | 3
CNC(=S)N1CCC(C(=O)NC(c2cccc(OC)c2)c2ccccn2)CC1 (stereo unspecified) | 14 | 0 | 6.9* | -3 | 0 | 0
SMILES | MITF inh | FBW7 activator | GPR151 activ | TEAD-YAP inh | GPR151 conf act | GPR119 counter
CC(=O)n1c(SCC(=O)Nc2ccc(C(C)C)cc2)nc2ccccc21 | -1 | 0 | 6.8* | -11 | 0 | 13
CCc1ccc(C(=O)NC(CC(C)C)C(=O)Nc2cc(C)on2)cc1 (stereo unspecified) | 3 | 0 | 5.3* | 0 | 0 | -1
O=C(/C=C\c1ccc([N+](=O)[O-])cc1)Nc1nnc(-c2cccs2)o1 | -5 | 0 | 6.7* | -5 | -1 | 1
NC(=O)c1ccc(-c2nc(Nc3ccc(N4CCOCC4)cc3)c3ncn(Cc4ccc(C(F)(F)F)cc4)c3n2)cc1 | -6 | 0 | 0 | 6 | / | /
O=C(NC1CC1)c1cc(=O)[nH]c2ccc(Br)cc12 | 3 | 0 | 6.2* | -15 | 0 | 20
Cc1ccc(CNC(=O)c2cc3c(=O)n4cccc(C)c4nc3n(C)c2=N)cc1 | 6 | 0 | 11* | 1 | 0 | 0
Cc1ccc(CS(=O)(=O)CC2Nc3ccc(C(=O)N4CCCCC4)cc3NC2=O)cc1 (stereo unspecified) | -4 | 0 | -1 | 24 | / | /
CC(=O)c1ccc(NC(=O)COC(=O)c2ccc3c(c2)nc(C)n3-c2ccccc2)cc1 | 16 | 0 | 7.1* | -11 | 2 | 12
Nc1nonc1-n1nnc(C(=O)N/N=C/c2ccco2)c1CN1CCc2ccccc21 | -5 | 0 | 11* | -7 | 0 | 2
COc1cccc(CNC(=O)CSc2nc3c(oc4ccccc43)c(=O)n2CCCOC(C)C)c1 | 2 | 0 | 6.5* | 1 | -1 | -13
Cc1noc(C)c1C(=O)OCC(=O)Nc1ccc(OC(F)(F)F)cc1 | -3 | 0 | 0 | 10 | / | /
Cc1c(C(=O)Nc2nc3ccccc3s2)sc2ncn(CC(=O)N3CC(C)CC(C)C3)c(=O)c12 (stereo unspecified) | 3 | 0 | -1 | 0 | / | /
CCCn1c(C)cc(=O)c2cc([N+](=O)[O-])ccc21 | 15 | 0 | 11* | 1 | 0 | -6
COC(=O)c1cc(NS(=O)(=O)c2ccc3ccccc3c2)ccc1Cl | 1 | 0 | 5.0* | 3 | 0 | 4
O=[N+]([O-])c1ccccc1NCCNCCO | -1 | 0 | 7.9* | 3 | 0 | -2
CCOC(=O)C1=C(C)N=C2SCC(=O)N2C1c1cccc2ccccc12 (stereo unspecified) | -10 | 1 | 7.6* | -5 | -1 | -6
C=CCNC(=O)c1cc(I)ccc1NC(=O)c1cccnc1 | 3 | 0 | 5.7* | 3 | -1 | -9
Cn1c(=O)cc(N2CCCCC2)n(Cc2ccc(F)cc2F)c1=O | -6 | 0 | 5.7* | -10 | -2 | -8
Cc1cccc(N2C(=O)c3cccnc3C2=O)c1C | 22 | -1 | -1 | 10 | / | /
Cc1ccc(CN(Cc2ccco2)C(=S)NCC(=O)NCc2ccc3c(c2)OCO3)cc1 | 6 | 0 | 1 | 7 | / | /
NC(=O)c1ccccc1OCC(=O)Nc1cccc(C(F)(F)F)c1 | -1 | 0 | 0 | -70 | / | /
CCN(C(=O)Cn1cnc2ccccc21)c1cccc2ccccc12 | -1 | 0 | 1 | 14 | / | /
